In PubChem BioAssay (NCATS):
Where “and” joins values, the source holds several entries; their conditions need not be identical. Equal entries are not always repeated. Results filed as inconclusive are left out. Calls of active or inactive are those of the source. Unless noted, calls come from the whole dose curve; as a rule, active = well fitted curve in the direction sought with a large enough effect; inconclusive = small, poorly fitted or top-dose-only effect, or another doubt; inactive = no such curve, though single readings can be large; an effect the other way counts as inactive or inconclusive.

Experiments:
[1] = biological target: 3',5'-cyclic-AMP phosphodiesterase 4B (Homo sapiens) (UniProt Q07343); experiment: qHTS Assay for Inhibitors of PDE-IV (AID 607; active = well fitted activation curve with a large enough effect in the main read-out, with a control signal flat, not every such curve was filed as active; note: % of control where 0% means no effect)
Sequence of 3',5'-cyclic-AMP phosphodiesterase 4B (Homo sapiens) (Q07343 whole entry, looked up): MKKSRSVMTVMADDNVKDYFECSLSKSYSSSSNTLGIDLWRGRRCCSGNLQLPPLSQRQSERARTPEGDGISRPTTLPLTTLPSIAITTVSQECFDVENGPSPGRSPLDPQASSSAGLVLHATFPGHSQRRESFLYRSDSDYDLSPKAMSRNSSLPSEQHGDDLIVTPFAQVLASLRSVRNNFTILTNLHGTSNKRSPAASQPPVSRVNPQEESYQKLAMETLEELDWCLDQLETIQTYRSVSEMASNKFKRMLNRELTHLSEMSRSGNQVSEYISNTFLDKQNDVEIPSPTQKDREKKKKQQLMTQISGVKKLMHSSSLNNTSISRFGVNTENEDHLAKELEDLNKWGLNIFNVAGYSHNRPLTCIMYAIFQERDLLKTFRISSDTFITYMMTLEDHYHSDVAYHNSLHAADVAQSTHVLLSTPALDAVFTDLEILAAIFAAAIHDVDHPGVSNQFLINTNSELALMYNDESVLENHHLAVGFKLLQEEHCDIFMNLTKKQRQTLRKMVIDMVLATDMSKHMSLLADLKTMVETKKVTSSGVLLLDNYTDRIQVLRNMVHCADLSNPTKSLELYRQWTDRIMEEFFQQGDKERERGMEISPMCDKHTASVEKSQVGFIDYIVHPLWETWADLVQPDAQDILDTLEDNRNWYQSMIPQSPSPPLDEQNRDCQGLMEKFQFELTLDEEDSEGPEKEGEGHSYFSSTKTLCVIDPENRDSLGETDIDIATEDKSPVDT
Method in brief: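 The readout is membrane depolarisation from a cAMP-sensing CNG channel, detected with a potential dye at ex 535/em 590. Cells were HEK293-derived (endogenous PDE-IV) at 1000 cells/well, titrated up to 22.9 uM final.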

[2] = qHTS Assay for Lipid Storage Modulators (AID 1519; calls by dose curve); details: Drosophila S3 cells, BODIPY lipid droplet/cell ratio, laser cytometry, cells loaded with oleic acid; for activity change, negative = inhibition: at 57.5 µM (top of the series)
Method in brief: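 Cells seeded at 5,000 per well were treated with compounds over a concentration series and loaded with oleic acid (400 uM, as added). Lipid droplet fluorescence (488 nm excitation, 500-530 nm channel) was read by laser-scanning cytometry and normalized to 20 uM Triacsin C.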

[3] = biological target: Ubiquitin carboxyl-terminal hydrolase 1 (Homo sapiens) (UniProt O94782); experiment: Inhibitors of USP1/UAF1: Pilot qHTS (AID 504865);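 note: rhodamine fluorescence freed from ubiquitin-rhodamine substrate followed over time; top concentration of the series differs between compounds; % is set by controls: 0 for no effect and ±100 for the full control effect; nearly all actives have a fitted effect of over 35% in size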
Method in brief: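 Deubiquitinase activity followed as kinetic rhodamine fluorescence release from 150 nM Ub-Rho. 1 nM USP1/UAF1 with compound, after 15 min room-temperature preincubation, in HEPES pH 7.8 buffer containing TCEP, EDTA, BSA and Tween-20.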

[4] = biological target: DNA dC->dU-editing enzyme APOBEC-3G (Homo sapiens) (UniProt Q9HC16); experiment: qHTS for inhibitors of Vif-A3G interactions: Validation (AID 588379); note: 0% is about no effect
Sequence of DNA dC->dU-editing enzyme APOBEC-3G (Homo sapiens) (Q9HC16 whole entry, looked up): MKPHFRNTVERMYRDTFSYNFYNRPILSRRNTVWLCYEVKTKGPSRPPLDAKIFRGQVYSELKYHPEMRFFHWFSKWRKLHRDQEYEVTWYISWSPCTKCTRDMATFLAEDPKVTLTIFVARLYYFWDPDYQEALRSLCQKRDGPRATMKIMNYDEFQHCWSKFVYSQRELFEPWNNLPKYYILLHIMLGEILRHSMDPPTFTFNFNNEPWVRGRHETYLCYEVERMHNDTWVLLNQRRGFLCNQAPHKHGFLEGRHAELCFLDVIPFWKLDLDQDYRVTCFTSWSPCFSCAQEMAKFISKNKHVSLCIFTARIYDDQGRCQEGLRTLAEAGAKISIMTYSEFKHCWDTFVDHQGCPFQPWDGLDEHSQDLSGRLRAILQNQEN
Method in brief: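 HeLa cells stably expressing Vif and A3G-eYFP, 700 cells/well, incubated overnight at 37 deg C, then exposed to compound overnight at 37 deg C. Inhibition of Vif-mediated degradation read as increased yellow fluorescence (Ex 488/Em 500-530) by laser-scanning cytometry.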

[5] = system: Zika virus NS2B-NS3 protease; experiment: Primary screen GU AMC qHTS for Zika virus inhibitors (AID 1347154);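 note: 0% = no-inhibitor control and -100% = no-enzyme control; nearly all actives have a fitted effect of over 70% in size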
Method in brief: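 Unlinked Zika NS2B hydrophilic domain–NS3 protease complex at 25 nM in 10 mM Tris-HCl pH 8.0, 0.01% Tween 20, with an AMC peptide substrate. Fluorescence change (340/450 nm) over 15 min at room temperature, normalized to controls, fitted to 4-parameter Hill.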

[6] = Primary qHTS for small molecule stabilizers of the endoplasmic reticulum resident proteome: Secreted ER Calcium Modulated Protein (SERCaMP) assay (AID 1508630); note: % is set by controls: 0 for no effect and ±100 for the full control effect
Method in brief: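 GLuc-SERCaMP-expressing SH-SY5Y cells, pretreated 16 h with compound, are challenged with thapsigargin to empty ER calcium stores; after 4 h, coelenterazine is added directly to the medium and luminescence is imaged.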

[7] = biological target: Glucocorticoid receptor (Homo sapiens) (UniProt P04150); experiment: GR-GFP Redistribution (AID 450;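 active = compounds whose dose series gives a full or clear partial fitted curve of increased nuclear translocation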; note: potency is the fitted concentration of half-maximal effect); details: U2OS GR-GFP nuclear translocation, laser cytometry, 2 h
[8] = biological target: Glucocorticoid receptor (Homo sapiens) (UniProt P04150); experiment: GR-EFC Redistribution (AID 451; calls by dose curve; note: potency is the fitted concentration of half-maximal effect); details: CHO-K1 GR-EFC translocation, beta-gal luminescence, 2 h
Method in brief: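 CHO-K1 cells expressing nuclear EA and GR-ED fragments of b-gal; compounds titrated up to 46 uM final, 2 h at 37 C. GR nuclear translocation read as complemented b-gal luminescence after 1 h RT detection.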

[9] = biological target: Mitogen-activated protein kinase 10 (Mus musculus) (UniProt Q61831); experiment: JNK3 AlphaScreen Assay (AID 530; active = well fitted curve in either direction with a large enough effect, not every such curve was filed as active;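 note: kinase came from lysate of stimulated human HepG2 cells; signal reports phosphorylation of biotinylated GST-cJun 1-79 at Ser73 with 10 µM ATP; % is set by controls: 0 for no effect and ±100 for the full control effect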)
Method in brief: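 qHTS format: compounds tested as titrations against IL-1beta/TNF-alpha-activated HepG2 lysate JNK3 with biotin-GST-cJun substrate and 10 uM ATP at room temperature. Loss of anti-phospho-cJun AlphaScreen signal indicates inhibition.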

[10] = AP1 Signaling Pathway (AID 357; active = well fitted curve in either direction with a large enough effect, not every such curve was filed as active;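 note: ME-180 reporter cells stimulated with EGF at its EC50 level; % is set by controls: 0 for no effect and ±100 for the full control effect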); details: ME-180 AP-1-bla reporter, EGF-induced, beta-lactamase ratio, 5 h; at 38 µM (top of the series)
Method in brief: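 Cells are seeded overnight, exposed to compound titrations and an EC50 level of EGF for 5 hours at 37 °C, then loaded with CCF4 dye for 2.5 hours. Beta-lactamase activity under the AP-1 element is read as a blue/green ratio.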

[11] = biological target: Cytochrome P450 1A2 (Homo sapiens) (UniProt P05177); experiment: p450-cyp1a2 (AID 410; calls by dose curve; note: potency is the fitted concentration of half-maximal effect;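 for activity change, negative = inhibition: -100% = full effect of reference inhibitor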)
Sequence of Cytochrome P450 1A2 (Homo sapiens) (P05177 whole entry, looked up): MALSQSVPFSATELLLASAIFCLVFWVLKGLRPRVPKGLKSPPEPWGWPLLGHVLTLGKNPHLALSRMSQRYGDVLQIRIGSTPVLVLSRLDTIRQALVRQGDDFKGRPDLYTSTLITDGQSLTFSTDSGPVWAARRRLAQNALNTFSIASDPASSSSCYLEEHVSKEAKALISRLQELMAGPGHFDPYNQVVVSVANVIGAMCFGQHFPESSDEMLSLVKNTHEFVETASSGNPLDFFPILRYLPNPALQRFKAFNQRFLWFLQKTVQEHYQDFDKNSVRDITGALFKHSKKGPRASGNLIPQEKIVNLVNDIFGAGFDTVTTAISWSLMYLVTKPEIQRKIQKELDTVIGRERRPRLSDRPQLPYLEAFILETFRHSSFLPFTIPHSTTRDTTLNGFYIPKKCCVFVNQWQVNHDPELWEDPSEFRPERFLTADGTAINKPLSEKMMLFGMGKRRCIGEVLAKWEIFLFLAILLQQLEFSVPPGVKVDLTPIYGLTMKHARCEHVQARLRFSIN
Method in brief: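 Human CYP1A2 (20nM) demethylated Luciferin-ME at its Km (100uM) in 100mM KPO4. After 10 min compound preincubation, NADPH regeneration ran the reaction 60 min at room temperature. Luciferin was read by luminescence, normalized to 57 uM furafylline.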

[12] = NFAT Signaling Pathway (AID 444; active = well fitted curve in either direction with a large enough effect, not every such curve was filed as active;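 note: carbachol stimulus at about its EC50 of 1 µM final; % is set by controls: 0 for no effect and ±100 for the full control effect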); details: Jurkat NFAT-bla M1, carbachol, beta-lactamase ratio, 5 h; at 38 µM (top of the series)
Method in brief: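 Jurkat cells with NFAT-driven β-lactamase reporter and co-expressed M1 receptor, stimulated with carbachol (final 1 uM, ~EC50), compound titration, 5 h at 37 °C. CCF4 loaded 1 h at RT; 460/530 nm ratio gave %activity and AC50.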

[13] = Stat Signaling Pathway (AID 446; active = well fitted curve in either direction with a large enough effect, not every such curve was filed as active); details: ME-180 SIE beta-lactamase reporter, IL-6 stimulated, 5 h; at 38 µM (top of the series)
Method in brief: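 Screening format detects activators and inhibitors alike: ME-180 SIE-bla cells stimulated at 40 pM IL-6 for 5 hrs with compound, then dual-emission beta-lactamase read at 405 nm excitation.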

[14] = biological target: Guanine nucleotide-binding protein G(i) subunit alpha-1 (Homo sapiens) (UniProt P63096); experiment: qHTS Assay for Inhibitors of RGS12 GoLoco Motif Activity (Green Fluorophore) (AID 879);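 note: 0% = labeled peptide with Gαi1 and full inhibition = labeled peptide alone without protein; negative values mean loss of peptide binding seen as reduced polarization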
Sequence of Guanine nucleotide-binding protein G(i) subunit alpha-1 (Homo sapiens) (P63096 whole entry, looked up): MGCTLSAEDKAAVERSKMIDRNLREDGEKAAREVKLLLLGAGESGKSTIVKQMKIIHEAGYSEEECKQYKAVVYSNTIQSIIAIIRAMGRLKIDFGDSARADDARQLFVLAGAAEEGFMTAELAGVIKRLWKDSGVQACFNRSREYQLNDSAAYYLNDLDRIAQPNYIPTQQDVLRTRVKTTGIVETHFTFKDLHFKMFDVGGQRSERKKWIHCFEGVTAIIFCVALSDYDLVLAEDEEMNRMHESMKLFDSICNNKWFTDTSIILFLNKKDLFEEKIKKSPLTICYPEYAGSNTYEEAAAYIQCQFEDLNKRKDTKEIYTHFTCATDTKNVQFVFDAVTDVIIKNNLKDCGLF
Method in brief: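 Fluorescence polarization assay: 50 nM Gαi1 with 10 nM FITC-labeled RGS12 GoLoco peptide in 10 mM Tris pH 7.5, 150 mM NaCl, 0.1 mM GDP, 0.05% NP40, 10 min at room temperature with compound.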

[15] = biological target: Cytochrome P450 3A4 (Homo sapiens) (UniProt P08684); experiment: qHTS Assay for Activators of Cytochrome P450 3A4 (AID 885); note: nearly all actives have a fitted effect of over 65% in size
Sequence of Cytochrome P450 3A4 (Homo sapiens) (P08684 whole entry, looked up): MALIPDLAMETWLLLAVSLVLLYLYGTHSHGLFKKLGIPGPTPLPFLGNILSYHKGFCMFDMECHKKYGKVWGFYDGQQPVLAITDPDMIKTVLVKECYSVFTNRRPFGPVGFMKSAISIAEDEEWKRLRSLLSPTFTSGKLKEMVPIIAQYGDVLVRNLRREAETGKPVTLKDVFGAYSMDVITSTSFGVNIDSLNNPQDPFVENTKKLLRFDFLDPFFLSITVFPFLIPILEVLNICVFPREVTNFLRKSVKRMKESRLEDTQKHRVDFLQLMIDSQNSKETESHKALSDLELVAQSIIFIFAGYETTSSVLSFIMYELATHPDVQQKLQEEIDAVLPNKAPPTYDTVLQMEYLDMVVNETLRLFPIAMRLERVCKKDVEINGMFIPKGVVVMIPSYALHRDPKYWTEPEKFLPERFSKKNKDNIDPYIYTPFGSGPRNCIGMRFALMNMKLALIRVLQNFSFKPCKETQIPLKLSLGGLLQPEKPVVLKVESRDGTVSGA
Method in brief: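 Steps: enzyme/substrate mix dispensed; compound added, 10 min RT; NADPH regeneration solution added, 60 min RT; luciferin detection buffer stops reaction; 20 min later luminescence measured.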

[16] = biological target: Cytochrome P450 2C19 (Homo sapiens) (UniProt P33261); experiment: qHTS Assay for Inhibitors and Substrates of Cytochrome P450 2C19 (AID 899); note: nearly all actives have a fitted effect of over 60% in size; note: potency is the fitted concentration of half-maximal effect
Sequence of Cytochrome P450 2C19 (Homo sapiens) (P33261 whole entry, looked up): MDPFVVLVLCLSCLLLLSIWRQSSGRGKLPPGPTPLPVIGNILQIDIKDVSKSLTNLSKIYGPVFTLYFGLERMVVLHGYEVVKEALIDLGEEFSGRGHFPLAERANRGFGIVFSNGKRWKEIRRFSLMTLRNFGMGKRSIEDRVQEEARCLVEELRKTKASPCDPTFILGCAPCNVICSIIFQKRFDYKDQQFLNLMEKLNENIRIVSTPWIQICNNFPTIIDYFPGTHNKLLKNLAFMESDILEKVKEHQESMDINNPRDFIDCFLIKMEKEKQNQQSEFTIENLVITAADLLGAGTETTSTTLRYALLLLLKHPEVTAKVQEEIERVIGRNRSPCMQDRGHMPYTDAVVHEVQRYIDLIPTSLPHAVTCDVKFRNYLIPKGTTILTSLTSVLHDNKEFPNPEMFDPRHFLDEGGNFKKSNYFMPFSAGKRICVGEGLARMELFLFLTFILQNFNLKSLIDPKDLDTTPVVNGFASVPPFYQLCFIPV
Method in brief: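 Luminescent read-out of luciferin formed from Luciferin-H EGE (10uM, equal to KM). Enzyme 5nM in 50mM KPO4; compound added, 10 min at 37C, then NADPH regenerating system for 60 min at 37C. Full inhibition defined by 57uM ketoconazole.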

[17] = biological target: Pyruvate kinase (Leishmania mexicana) (UniProt Q27686); experiment: qHTS Validation Assay for Inhibitors of Leishmania Mexicana Pyruvate Kinase (AID 945); note: potency is the fitted concentration of half-maximal effect;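 for activity change, negative = inhibition: 0% = DMSO only neutral control wells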
Sequence of Pyruvate kinase (Leishmania mexicana) (Q27686 2-499 E452W): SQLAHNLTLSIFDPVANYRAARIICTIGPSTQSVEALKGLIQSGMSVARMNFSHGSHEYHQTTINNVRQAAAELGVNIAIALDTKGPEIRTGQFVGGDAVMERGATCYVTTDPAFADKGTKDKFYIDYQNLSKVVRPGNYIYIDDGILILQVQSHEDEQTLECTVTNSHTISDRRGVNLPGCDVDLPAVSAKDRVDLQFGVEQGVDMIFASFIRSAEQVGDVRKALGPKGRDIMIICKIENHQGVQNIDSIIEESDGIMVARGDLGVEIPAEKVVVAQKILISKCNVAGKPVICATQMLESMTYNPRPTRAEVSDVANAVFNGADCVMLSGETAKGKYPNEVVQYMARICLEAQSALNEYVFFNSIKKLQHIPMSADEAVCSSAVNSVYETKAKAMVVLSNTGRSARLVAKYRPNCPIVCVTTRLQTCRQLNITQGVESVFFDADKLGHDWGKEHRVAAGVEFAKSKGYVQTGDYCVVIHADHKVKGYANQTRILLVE
Method in brief: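 Read-out: luminescence from PKLight stop/detection reagent, data normalized to DMSO. Reaction: 0.2 nM E451W LmPYK, 0.5 mM PEP, 0.1 mM ADP, pH 7.2, 1 h room temperature.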

[18] = biological target: Pyruvate kinase PKM (Homo sapiens) (UniProt P14618); experiment: qHTS Assay for Activators of Human Muscle Pyruvate Kinase (AID 954; active = well fitted curve in the direction sought with a large enough effect, not every such curve was filed as active;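 note: 0% = uninhibited enzyme and -100% = no enzyme or full thiadiazolimine inhibition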)
Sequence of Pyruvate kinase PKM (Homo sapiens) (P14618 whole entry, looked up): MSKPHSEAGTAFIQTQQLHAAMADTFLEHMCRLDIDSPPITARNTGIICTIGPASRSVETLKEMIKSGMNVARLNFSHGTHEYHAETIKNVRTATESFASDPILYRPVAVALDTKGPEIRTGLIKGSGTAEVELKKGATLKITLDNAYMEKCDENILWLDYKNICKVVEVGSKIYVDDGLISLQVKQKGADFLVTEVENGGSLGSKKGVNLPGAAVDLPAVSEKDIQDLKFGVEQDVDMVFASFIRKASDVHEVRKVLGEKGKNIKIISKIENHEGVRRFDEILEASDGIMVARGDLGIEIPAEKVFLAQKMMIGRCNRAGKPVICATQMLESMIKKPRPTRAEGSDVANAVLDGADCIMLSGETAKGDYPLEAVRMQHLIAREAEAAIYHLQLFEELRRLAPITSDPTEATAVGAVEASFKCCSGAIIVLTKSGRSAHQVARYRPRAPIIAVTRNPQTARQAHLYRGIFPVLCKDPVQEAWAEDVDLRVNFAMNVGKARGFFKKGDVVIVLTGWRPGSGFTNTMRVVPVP
Method in brief: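 Reaction: 0.1 nM purified PKM2 with 0.5 mM phosphoenolpyruvate and 0.1 mM ADP, room temperature, 1 h. Readout: luciferase-based ATP luminescence after stop reagent. Activators judged against a 0.3 nM enzyme column.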

[19] = biological target: Alpha-galactosidase A (Homo sapiens) (UniProt P06280); experiment: Counterscreen for Glucocerebrosidase Inhibitors: qHTS Assay for Human alpha-Galactosidase at pH 4.5 (AID 992); note: 0% is about no effect
Sequence of Alpha-galactosidase A (Homo sapiens) (P06280 whole entry, looked up): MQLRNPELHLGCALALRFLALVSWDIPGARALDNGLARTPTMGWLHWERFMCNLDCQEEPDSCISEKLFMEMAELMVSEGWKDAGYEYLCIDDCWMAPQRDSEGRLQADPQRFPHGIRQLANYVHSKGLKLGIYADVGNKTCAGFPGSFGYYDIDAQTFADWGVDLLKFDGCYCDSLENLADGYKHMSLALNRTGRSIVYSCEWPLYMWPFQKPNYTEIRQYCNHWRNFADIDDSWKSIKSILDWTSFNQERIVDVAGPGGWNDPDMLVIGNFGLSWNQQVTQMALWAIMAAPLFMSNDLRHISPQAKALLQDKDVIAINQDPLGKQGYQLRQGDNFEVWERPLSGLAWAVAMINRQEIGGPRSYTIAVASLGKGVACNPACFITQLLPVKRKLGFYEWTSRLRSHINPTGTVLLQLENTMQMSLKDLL
Method in brief: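 Concentration-response curves (0.7 nM to 77 uM final) were modeled with the Hill equation to give AC50. Reactions: 2 nM enzyme, 80 uM fluorogenic alpha-galactoside, pH 4.5 citric acid buffer, 20 min, room temperature.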

[20] = biological target: alpha-glucosidase (Oryza sativa, rice) (UniProt Q653V4); experiment: Counterscreen for Glucocerebrosidase Inhibitors: qHTS Assay for Rice alpha-Glucosidase at pH 5.0 (AID 997);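 note: 0% = full activity with enzyme and -100% = basal without enzyme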
Method in brief: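 Rice alpha-glucosidase (4 nM final) with 400 uM 4-methylumbelliferyl-alpha-D-glucopyranoside in citrate buffer pH 5.0, 20 min at room temperature, stopped at pH 10; fluorescence 365/440 nm, compounds 0.7 nM–77 uM, AC50 from Hill fits.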

[21] = measured here: cell count channel max response
[22] = measured here: lipid channel max response

O=C1CC2(CCCC2)CC(=O)N1CCNC[C@H]1COc2ccccc2O1
17.5%: max response [2, 22]
inactive: Potency [1] | activity change, negative = inhibition [2] -0.603% | Potency [3] | Potency [4] | Potency [5] | Potency [6]
16.6%: max response [2, 21]

O=C1CCc2c(ccc3ccccc23)O1
inactive: Potency [7] > 46 µM | Potency [8] > 46 µM | Potency [9] | Potency [1] | Potency [3] | Potency [4] | Potency [5] | Potency [6]

COc1ccc2c(c1)c(CC(=O)N1CCOCC1)c(C)n2C(=O)c1ccc(Cl)cc1
active: Potency [11] 12.6 µM and 25.1 µM
inactive: activity change, negative = inhibition [10] -8.4% | activity change, negative = inhibition [12] 2.03% | activity, negative = inhibition [13] -6.17% | Potency [7] > 46 µM | Potency [8] > 46 µM | Potency [9] | Potency [1] | outcome [14] | Potency [15] | Potency [16] | Potency [17] | outcome [18] | outcome [19] | outcome [20] | Potency [4] | Potency [5] | Potency [6]

CSc1nc(N)c2ncn([C@H]3O[C@H](COP(=O)(O)OP(=O)(O)OP(=O)(O)O)[C@@H](O)[C@@H]3O)c2n1
-2.91%: max response [2, 21]
1.82%: max response [2, 22]
inactive: Potency [7] > 46 µM | Potency [8] > 46 µM | Potency [9] | Potency [1] | Potency [16] | activity change, negative = inhibition [2] 4.02% | Potency [4] | Potency [5] | Potency [6]

O=C1CC[C@H](C(=O)O)N1
inactive: Potency [5] | Potency [6]

N#CC(=C(/N)Sc1ccccc1N)/C(C#N)=C(/N)Sc1ccccc1N
active: activity change, negative = inhibition [10] -84.2% | Potency [11] 12.6 µM and 31.6 µM
inactive: activity change, negative = inhibition [12] 8.23% | Potency [7] > 46 µM | Potency [8] > 46 µM | Potency [9] | outcome [14] | Potency [15] | Potency [17] | outcome [18] | outcome [19] | outcome [20] | Potency [5] | Potency [6]

Cc1cccc(/C=C\c2ccccc2)n1
inactive: activity change, negative = inhibition [10] -0.643% | activity change, negative = inhibition [12] -3.22% | Potency [7] > 46 µM | Potency [8] > 46 µM | Potency [9] | outcome [14] | Potency [15] | outcome [18] | outcome [19] | outcome [20] | Potency [4] | Potency [5] | Potency [6]
active: Potency [11] 631 nM and 398 nM | Potency [16] 0.501 µM | Potency [17] 15.8 µM

O[C@H](CCCN1CCN(c2ncc(F)cn2)CC1)c1ccc(F)cc1
inactive: Potency [7] > 46 µM | Potency [8] > 46 µM | Potency [9] | Potency [1] | Potency [3] | Potency [4] | Potency [5] | Potency [6]
active: Potency [11] 31.6 µM

c1ccc2oc(C3=NCCN3)cc2c1
inactive: Potency [7] > 46 µM | Potency [8] > 46 µM | Potency [9] | Potency [3] | Potency [4] | Potency [5] | Potency [6]
active: Potency [11] 5.01 µM

CC(C)[C@@H]1C(=O)N(S(C)(=O)=O)[C@H]2CCN(C(=O)/C=C\CN3CCCCC3)[C@@H]12
inactive: Potency [11] | Potency [7] > 46 µM | Potency [8] > 46 µM | Potency [9] | Potency [3] | Potency [4] | Potency [5] | Potency [6]

N[C@H](Cn1ccc(=O)n(Cc2ccccc2C(=O)O)c1=O)C(=O)O
inactive: Potency [11] | Potency [7] > 46 µM | Potency [8] > 46 µM | Potency [9] | Potency [1] | Potency [3] | Potency [4] | Potency [5] | Potency [6]

CC#CCOC(=O)c1c(C)nc2sc3c(c2c1N)CC[C@@H](O)C3
active: Potency [11] 398 nM and 25.1 nM
inactive: activity change, negative = inhibition [10] -15.6% | activity change, negative = inhibition [12] -25.8% | Potency [7] > 46 µM | Potency [8] > 46 µM | Potency [9] | Potency [1] | outcome [14] | Potency [15] | Potency [16] | Potency [17] | outcome [18] | outcome [19] | outcome [20] | Potency [4] | Potency [5] | Potency [6]
